Several values for one entry are separate records, joined by “and”; a condition that tells them apart may be missing. Equal values may be shown once. Some compounds were tested as several samples or in several runs, with calls that do not always agree. Activity calls are given as the source filed them. How the source made its calls: active means hit-call score of the fitted dose curve at least 0.9, where 1 is the maximum; inactive means score below 0.9.
How the values were obtained:
[1] = APR_HepG2_NuclearSize_72hr: Apredica 72-hour HepG2 Assay for Nuclear Size (AID 2282925); conditions: high-content imaging, actives raise or lower the signal
Summary of the method: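 Nuclear size was read by high-content imaging of Hoechst 33342 stain after formaldehyde fixation. Compounds ran 72 h on HepG2 at 0.39 to 200 uM, with final DMSO 0.5% v/v. Curves fitted both directions relative to DMSO control.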

[2] = ATG_CRE_CIS: Attagene CIS-FACTORIAL HepG2 Assay for human cAMP Responsive Element (CRE) binding protein 3 (AID 2282926); conditions: HepG2 CRE cis-reporter, Attagene multiplexed mRNA; actives raise or lower the signal
Summary of the method: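 Endogenous transcription factor activity read via CRE-regulated reporter transcripts in transfected HepG2 cells. After 24 h exposure, RNA was reverse-transcribed, amplified, fluorescently labelled and sized by capillary electrophoresis; gain or loss fitted against DMSO.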

[3] = target: CCAAT/enhancer-binding protein beta (Homo sapiens) (UniProt P17676); assay: ATG_C_EBP_CIS: Attagene CIS-FACTORIAL HepG2 Assay for human CCAAT/Enhancer Binding Protein (C/EBP) beta (AID 2282927); conditions: HepG2 Attagene cis-factorial transcription factor reporter; actives raise or lower the signal
CCAAT/enhancer-binding protein beta (Homo sapiens), sequence (P17676 whole entry, looked up): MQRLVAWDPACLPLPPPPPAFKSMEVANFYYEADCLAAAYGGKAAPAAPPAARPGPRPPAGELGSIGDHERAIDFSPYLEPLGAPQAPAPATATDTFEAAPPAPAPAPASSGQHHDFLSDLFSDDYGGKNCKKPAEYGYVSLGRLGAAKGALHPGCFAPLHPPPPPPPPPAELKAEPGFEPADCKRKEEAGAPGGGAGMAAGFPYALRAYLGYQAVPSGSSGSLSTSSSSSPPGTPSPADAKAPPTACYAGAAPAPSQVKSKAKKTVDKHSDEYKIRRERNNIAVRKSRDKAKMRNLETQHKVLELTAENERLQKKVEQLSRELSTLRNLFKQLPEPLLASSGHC
Summary of the method: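 Endogenous transcription factor activity in human liver HepG2 cells is inferred from induction of a CEBPB-linked reporter mRNA. Exposure lasts 24 h; activity is fitted in both directions relative to DMSO.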

[4] = ATG_CMV_CIS: Attagene CIS-FACTORIAL HepG2 Assay for human CMV (Internal Marker) (AID 2282928); conditions: HepG2 CMV promoter reporter, transcription factor profiling; actives raise or lower the signal;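 further: endpoint acts as a background internal control marker rather than a target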
Summary of the method: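 Readout: fluorescent reporter cDNA fragments separated by capillary electrophoresis after RT-PCR and HpaI cut. Cells: HepG2 carrying transfected cis-promoter reporter constructs, dosed 24 h. Endpoint serves as background internal-marker control, fit bidirectionally versus DMSO.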

[5] = ATG_DR4_LXR_CIS: Attagene CIS-FACTORIAL HepG2 Assay for human Liver X Receptor (LXR), DR4 submotif (AID 2282929); conditions: HepG2 Attagene DR4 cis-reporter, mRNA transcription; actives raise or lower the signal
Summary of the method: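 Fluorescence intensity of labelled reporter cDNA fragments, separated by capillary electrophoresis, gives the signal. HepG2 cells bearing cis-regulated reporter constructs were treated 24 h; activity fitted bidirectionally relative to DMSO negative control.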

[6] = target: Aryl hydrocarbon receptor (Homo sapiens) (UniProt P35869); assay: ATG_Ahr_CIS: Attagene CIS-FACTORIAL HepG2 Assay for human Aryl Hydrocarbon Receptor (Ahr) (AID 2282930); conditions: HepG2 AhR cis-factorial reporter transcription; actives raise or lower the signal
Aryl hydrocarbon receptor (Homo sapiens), sequence (P35869 whole entry, looked up): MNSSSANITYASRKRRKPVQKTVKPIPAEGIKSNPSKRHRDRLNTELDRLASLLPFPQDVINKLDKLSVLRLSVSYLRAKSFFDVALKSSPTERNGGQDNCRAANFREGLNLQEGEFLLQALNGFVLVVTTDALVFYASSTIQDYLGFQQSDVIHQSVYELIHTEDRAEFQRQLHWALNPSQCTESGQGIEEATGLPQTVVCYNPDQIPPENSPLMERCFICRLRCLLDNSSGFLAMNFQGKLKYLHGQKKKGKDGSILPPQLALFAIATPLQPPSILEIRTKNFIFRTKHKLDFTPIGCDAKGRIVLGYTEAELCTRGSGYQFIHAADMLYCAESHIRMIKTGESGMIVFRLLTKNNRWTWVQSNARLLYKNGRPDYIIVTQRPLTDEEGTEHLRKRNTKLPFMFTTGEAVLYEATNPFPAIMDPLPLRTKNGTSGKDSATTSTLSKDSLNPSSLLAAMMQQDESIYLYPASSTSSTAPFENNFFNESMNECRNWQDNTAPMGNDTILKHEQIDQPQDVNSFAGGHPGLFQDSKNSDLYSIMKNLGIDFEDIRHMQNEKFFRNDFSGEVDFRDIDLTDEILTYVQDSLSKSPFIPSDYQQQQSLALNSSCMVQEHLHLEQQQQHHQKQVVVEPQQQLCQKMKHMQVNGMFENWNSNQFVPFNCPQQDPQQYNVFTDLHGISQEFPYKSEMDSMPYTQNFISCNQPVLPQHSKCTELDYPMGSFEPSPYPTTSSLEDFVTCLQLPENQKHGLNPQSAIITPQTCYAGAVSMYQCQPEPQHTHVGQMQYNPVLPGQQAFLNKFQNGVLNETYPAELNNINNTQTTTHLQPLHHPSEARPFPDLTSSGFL
Summary of the method: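 Transient MRTU transfection of HepG2 → 24 h compound exposure → total RNA, oligo(dT) RT → PCR, 6-FAM extension, HpaI cut → CE fluorescence. DMSO = baseline; bidirectional curve fit.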

[7] = ATG_AP_1_CIS: Attagene CIS-FACTORIAL HepG2 Assay for human Activator Protein 1 (AP-1) (AID 2282931); conditions: HepG2 Attagene cis-factorial AP-1 reporter mRNA; actives raise or lower the signal
Summary of the method: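 Multiplexed HepG2 reporter assay, 24 h dosing. mRNA induction detected by RT-PCR plus capillary electrophoresis. Activity fitted in both directions against DMSO.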

[8] = ATG_AP_2_CIS: Attagene CIS-FACTORIAL HepG2 Assay for human Activator Protein 2 (AP-2) (AID 2282932); conditions: HepG2 AP-2 cis-reporter, Attagene transcription factor profiling; actives raise or lower the signal
Summary of the method: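 Transiently transfected HepG2 cells are exposed to chemical for 24 h. Reporter transcripts are then measured as fluorescence following RT-PCR and capillary separation, and gain- or loss-of-signal is fitted relative to DMSO.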

[9] = ATG_BRE_CIS: Attagene CIS-FACTORIAL HepG2 Assay for human Bone Morphogenetic Protein (BMP) Response Element (BRE) (AID 2282933); conditions: HepG2 BMP response element reporter, Attagene transcription factor profiling; actives raise or lower the signal
Summary of the method: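 HepG2 cells transiently transfected with multiplexed cis-element reporter units were dosed with chemical for 24 h. Reporter mRNA was measured by RT-PCR with fluorescent labelling, HpaI digestion and capillary electrophoresis; bidirectional fitting relative to DMSO.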

[10] = target: Retinoic acid receptor alpha (Homo sapiens) (UniProt P10276); assay: ATG_DR5_RAR_CIS: Attagene CIS-FACTORIAL HepG2 Assay for human Retinoic Acid Receptor Alpha (RARE), DR5 submotif (AID 2282934); conditions: HepG2 Attagene cis-factorial RARE DR5 reporter, mRNA; actives raise or lower the signal;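 on AC50: reporter responds to endogenous RAR alpha beta and gamma in HepG2 not RARA alone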
Retinoic acid receptor alpha (Homo sapiens), sequence (P10276 whole entry, looked up): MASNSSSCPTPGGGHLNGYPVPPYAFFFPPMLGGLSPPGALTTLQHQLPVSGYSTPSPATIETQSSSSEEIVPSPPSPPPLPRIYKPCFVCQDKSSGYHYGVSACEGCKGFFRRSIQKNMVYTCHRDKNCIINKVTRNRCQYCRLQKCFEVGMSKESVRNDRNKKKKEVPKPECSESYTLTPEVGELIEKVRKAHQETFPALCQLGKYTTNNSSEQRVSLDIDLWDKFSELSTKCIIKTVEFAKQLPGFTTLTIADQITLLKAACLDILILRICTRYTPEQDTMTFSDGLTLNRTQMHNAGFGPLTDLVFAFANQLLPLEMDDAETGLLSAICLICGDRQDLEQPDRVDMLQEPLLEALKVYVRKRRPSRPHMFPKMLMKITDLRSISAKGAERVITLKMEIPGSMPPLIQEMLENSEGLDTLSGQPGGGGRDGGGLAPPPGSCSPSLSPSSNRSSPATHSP
Summary of the method: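 Transient MRTU transfection of HepG2; 24 h compound treatment; TriZol RNA, oligo(dT) RT, PCR, FAM labelling, capillary electrophoresis. Bidirectional fit vs DMSO. Endogenous TF activity at DR5 RARE.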

[11] = target: Transcription factor E2F1 (Homo sapiens) (UniProt Q01094); assay: ATG_E2F_CIS: Attagene CIS-FACTORIAL HepG2 Assay for human E2F Transcription Factor 1 (AID 2282935); conditions: HepG2 Attagene cis-reporter, E2F reporter RNA transcripts; actives raise or lower the signal
Transcription factor E2F1 (Homo sapiens), sequence (Q01094 whole entry, looked up): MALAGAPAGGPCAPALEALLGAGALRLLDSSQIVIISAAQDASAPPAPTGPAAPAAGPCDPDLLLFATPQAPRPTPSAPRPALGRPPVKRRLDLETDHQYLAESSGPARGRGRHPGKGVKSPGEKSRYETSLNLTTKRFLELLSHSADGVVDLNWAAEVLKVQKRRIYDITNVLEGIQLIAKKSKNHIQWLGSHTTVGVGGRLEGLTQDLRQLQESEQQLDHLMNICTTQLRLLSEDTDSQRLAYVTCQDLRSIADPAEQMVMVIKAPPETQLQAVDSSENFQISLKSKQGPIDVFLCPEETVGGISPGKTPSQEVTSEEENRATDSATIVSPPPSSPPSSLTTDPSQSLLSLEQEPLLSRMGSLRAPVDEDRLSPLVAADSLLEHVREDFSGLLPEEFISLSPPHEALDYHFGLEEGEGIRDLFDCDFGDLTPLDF
Summary of the method: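 Fluorescent RT-PCR products, digested with HpaI for 2 h at 37 C, are separated by capillary electrophoresis. Source RNA comes from transfected HepG2 cultures treated for 24 h.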

[12] = ATG_E_Box_CIS: Attagene CIS-FACTORIAL HepG2 Assay for human Enhancer Box (E-box) (AID 2282936); conditions: HepG2 E-box cis-reporter transcription, actives raise or lower the signal
Summary of the method: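 Fluorescent reporter fragments separated by capillary electrophoresis gave the signal; mRNA came from HepG2 cells transfected with cis-element reporters and treated 24 h. Curves fitted bidirectionally relative to DMSO controls.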

[13] = ATG_M_61_CIS: Attagene CIS-FACTORIAL HepG2 Assay for M61 Transcription Factor (Internal Marker) (AID 2282937); conditions: HepG2 Attagene CIS-FACTORIAL M61 internal marker reporter; actives raise or lower the signal
Summary of the method: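 Endogenous transcription factor activity in HepG2 is read through transiently transfected cis-element reporter units. After 24 h dosing, RNA undergoes reverse transcription, PCR and primer extension with 6-FAM before capillary electrophoresis; DMSO-referenced bidirectional fit.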

[14] = ATG_EGR_CIS: Attagene CIS-FACTORIAL HepG2 Assay for human Early Growth Response 1 (EGR1) (AID 2282938); conditions: HepG2 Attagene CIS-FACTORIAL EGR reporter mRNA; actives raise or lower the signal
Summary of the method: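 Activity is taken as induction or loss of reporter mRNA versus DMSO, fitted bidirectionally. Transcripts from cis-regulated reporter units in transiently transfected HepG2 were measured after 24 h by RT-PCR with capillary electrophoresis.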

[15] = ATG_M_19_CIS: Attagene CIS-FACTORIAL HepG2 Assay for M19 Transcription Factor (Internal Marker) (AID 2282939); conditions: HepG2 Attagene CIS-FACTORIAL M19 internal marker reporter; actives raise or lower the signal
Summary of the method: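 HepG2 cells transiently transfected with cis-regulated multiple reporter transcription units were dosed for 24 h; reporter mRNA was quantified by RT-PCR, 6-FAM primer-extension labelling, HpaI digestion and capillary electrophoresis, with bidirectional fitting against DMSO baseline.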

[16] = ATG_ERE_CIS: Attagene CIS-FACTORIAL HepG2 Assay for Estrogen Response Element (ERE) (AID 2282940); conditions: HepG2 ERE cis-reporter, Attagene RNA transcript; actives raise or lower the signal
Summary of the method: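 HepG2 cells transiently transfected with cis-promoter-driven multiplexed reporter transcription units report endogenous TF activity. After 24 h compound exposure, reporter mRNA is quantified by RT-PCR with capillary electrophoresis fluorescence; bidirectional fitting versus DMSO baseline.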

[17] = ATG_Ets_CIS: Attagene CIS-FACTORIAL HepG2 Assay for human Erythroblast Transformation Specific (ETS) (AID 2282941); conditions: HepG2 ETS cis-reporter transcription, actives raise or lower the signal
Summary of the method: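 RT-PCR/capillary electrophoresis fluorescence read-out of reporter mRNA; HepG2 transient multi-reporter transfection; 24 h compound exposure; gain or loss of signal fitted bidirectionally relative to DMSO.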

[18] = target: Hepatocyte nuclear factor 3-beta (Homo sapiens) (UniProt Q9Y261); assay: ATG_FoxA2_CIS: Attagene CIS-FACTORIAL HepG2 Assay for human Forkhead box A2 (FOXA2) (AID 2282942); conditions: HepG2 cis-reporter transcription factor activity, 24 h; actives raise or lower the signal
Hepatocyte nuclear factor 3-beta (Homo sapiens), sequence (Q9Y261 whole entry, looked up): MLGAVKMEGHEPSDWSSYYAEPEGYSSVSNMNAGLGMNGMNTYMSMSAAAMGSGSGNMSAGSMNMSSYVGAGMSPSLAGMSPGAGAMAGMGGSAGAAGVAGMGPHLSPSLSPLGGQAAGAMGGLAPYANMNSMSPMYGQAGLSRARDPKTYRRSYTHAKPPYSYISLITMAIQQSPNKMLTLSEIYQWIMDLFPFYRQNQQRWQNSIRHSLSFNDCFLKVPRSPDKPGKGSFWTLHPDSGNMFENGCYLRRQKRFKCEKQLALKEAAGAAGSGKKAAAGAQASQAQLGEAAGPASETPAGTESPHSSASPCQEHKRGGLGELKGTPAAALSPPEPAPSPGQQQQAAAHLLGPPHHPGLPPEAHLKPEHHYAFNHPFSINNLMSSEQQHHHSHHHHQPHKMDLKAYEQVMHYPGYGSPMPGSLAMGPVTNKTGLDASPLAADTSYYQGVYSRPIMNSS
Summary of the method: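 Reporter transcript induction is measured by fluorescence after capillary electrophoresis of RT-PCR products from HepG2 cells exposed 24 h. Cis-regulated reporter units report endogenous factor activity; curves fitted both directions against DMSO.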

[19] = ATG_FoxO_CIS: Attagene CIS-FACTORIAL HepG2 Assay for human Forkhead box O (FoxO) (AID 2282943); conditions: HepG2 Attagene cis-reporter, FoxO element, mRNA; actives raise or lower the signal
Summary of the method: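 HepG2, transient MRTU transfection (cis element, endogenous TFs). Dose 24 h. TriZol RNA → oligo(dT) RT → PCR → 6-FAM primer extension → HpaI cut → CE. Gain/loss vs DMSO.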

[20] = ATG_GATA_CIS: Attagene CIS-FACTORIAL HepG2 Assay for human GATA Binding Protein (AID 2282944); conditions: HepG2 GATA cis-element reporter, Attagene multiplex mRNA; actives raise or lower the signal
Summary of the method: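 HepG2 cells transiently transfected with multiplexed cis-element reporter units reflecting endogenous transcription factor activity; reporter mRNA measured after 24 h dosing by RT-PCR, 6-FAM labeling, HpaI digestion and capillary electrophoresis. Bidirectional fitting versus DMSO baseline.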

Measured: AC50

CCCCOC(=O)c1ccccc1C(=O)OCCCC
inactive: [1] | [2] | [3] | [4] | [5] | [6] | [7] | [8] | [9] | [10] | [11] | [12] | [13] | [14] | [15] | [17] | [18] | [19] | [20]
active: [5] 177 µM | [7] 68.2 µM and 85.6 µM | [14] 34.1 µM | [16] 50 µM [middle of 5 runs]

Oc1ccccc1-c1ccccc1
inactive: [1] | [2] | [3] | [4] | [6] | [7] | [8] | [11] | [12] | [13] | [14] | [15] | [16] | [17] | [18] | [19] | [20]
active: [2] 148 µM | [4] 56.6 µM | [5] 80.3 µM and 64 µM | [6] 40.5 µM | [7] 88.3 µM | [9] 71.7 µM and 150 µM | [14] 62.4 µM | [16] 13.1 µM

CO/C=C(/C(=O)OC)c1ccccc1Oc1cc(Oc2ccccc2C#N)ncn1
active: [2] 21 µM | [3] 7.46 µM | [5] 41.8 µM and 26.2 µM and 52.9 µM | [6] 106 µM and 122 µM | [7] 9.92 µM | [14] 11.7 µM and 13.8 µM
inactive: [1] | [2] | [3] | [4] | [5] | [6] | [7] | [8] | [9] | [10] | [11] | [12] | [13] | [14] | [15] | [16] | [17] | [18] | [19] | [20]

O=C(O)c1nc(Cl)ccc1Cl
active: [6] 50 µM
inactive: [1] | [2] | [3] | [4] | [5] | [6] | [7] | [8] | [9] | [11] | [12] | [13] | [14] | [15] | [16] | [17] | [18] | [19] | [20]

O=C(Nc1ccccc1)Nc1ccnc(Cl)c1
inactive: [1] | [5] | [6] | [8] | [11] | [12] | [13] | [15] | [16] | [17] | [18] | [20]
active: [2] 22.5 µM | [3] 50 µM | [4] 26.5 µM | [7] 16.3 µM | [9] 27.8 µM | [10] 88.1 µM | [14] 50 µM | [19] 13 µM

Source: PubChem BioAssay (EPA / NIEHS)
